Data on 89 compounds can be found in PubChem BioAssay AID463173 (ICCB-Longwood Screening Facility, Harvard Medical School, 2010).

Molecules are shown by their SMILES. Out of some 52,000 compounds screened, about 1,700 (3.3%) were called active. Cut-off read from the data, not from the text of the source: active = survival mostly below about 52% (no sharp cut-off); inactive = mostly above about 56%. The sample as a whole holds a higher share of actives than the screen did.

The subject of this assay is Wild type. Put plainly: growth inhibition of S. aureus wild type versus tarO mutant, primary screen, teichoic acid synthesis inhibitors, RN4220, OD600 (AID 463173). To be noted: S. aureus RN4220 wild type/DeltatarO growth, OD600, 18 h, active compounds read low, screened at 18.75 µg/mL (by protocol).
In the case of `COc1ccc(CCNC(=O)c2ccc3c(c2)nc2n3CCCCC2)cc1OC`, the survival was 84% (inactive). Consider `CC1CCCCN1C(=O)CSc1nc(C2CC2)nc2ccccc12` (centres undefined), for which the survival was 110% (inactive). Then `CCS(=O)(=O)c1ncc(Cl)c(C(=O)Nc2ccccc2)n1`, with 70% (inactive); and `CCOC(=O)c1cc(-c2ccc(OC)c(S(=O)(=O)NCc3ccccc3Cl)c2)on1`, with 79% (inactive). For `Cc1ccc2nc(NC(=O)CSc3nccn3Cc3ccccc3)sc2c1`, the survival was 10% (active). For `CCOC(=O)CN(Cc1ccccc1)C(C(=O)NC1CCCCC1)c1ccccc1` (centres undefined), the survival was -2% (active).

With `COc1ccc(NS(=O)(=O)c2ccc3[nH]c4c(c3c2)CCCCC4)cc1`, the survival was 127% (inactive).

As for `Cc1c(Cl)cccc1NC(=O)CSc1nc2ncccc2o1`, the survival is 1% (active). Then `CCCN(CCC)CC(O)Cn1cc(/C=C/C(=O)c2ccc(C)cc2)c2ccccc21` (centres undefined), with -1% (active); and `O=C(Cn1c(=O)n(CC2CCCO2)c(=O)c2ccccc21)Nc1cccc(Cl)c1` (centres undefined), with 82% (inactive). For `COc1ccccc1N1CCN(C(=O)c2cc(S(=O)(=O)N3CCC(C)CC3)cn2C)CC1`, the survival was 0% (active). As to `CCOc1ccc(NC(=O)NCCc2c(C)nn(C)c2C)cc1`, the survival was 60% (inactive). For `O=C(CC1N=C2c3ccccc3N=C(SCc3ccccc3F)N2C1=O)NCc1cccs1` (centres undefined), the survival was 75% (inactive). The result for `COc1ccc(CC(C)NS(=O)(=O)c2ccc3c(c2)CCN3S(C)(=O)=O)cc1OC` (centres undefined) reads 134% (inactive); that for `O=c1sc2ccccc2n1CCCOc1ccccc1`, 116% (inactive). The result for `COc1cccc(-c2cc(C(=O)NCc3ccc(F)cc3)no2)c1` reads 71% (inactive); that for `Cc1ccc(-n2nc(C)c3c(C(=O)NCc4ccccc4)cc(C4CC4)nc32)cc1`, 82% (inactive). `COc1cc(C2c3c(oc4ccccc4c3=O)C(=O)N2c2nncs2)cc(OC)c1OC` (centres undefined): the survival is 76% (inactive).

On to `CCCN1C(C(=O)c2ccccc2)=C(OC(=O)COc2ccccc2)c2ccccc2S1(=O)=O`, for which the survival is 72% (inactive). The result for `CCOc1ccc(-c2nc3c(c(SCC(=O)N4CCCCC4)n2)Cc2cccc(OC)c2O3)cc1` reads 75% (inactive); that for `COCCCNC(=O)CCCCn1c(=O)c2ccccc2n(CC(=O)Nc2ccc(C)cc2C)c1=O`, 82% (inactive). The result for `COc1ccc(-c2csc(=Nc3ccccc3)n2CCO)cc1F` reads 63% (inactive); that for `COc1ccc(-n2ccnc(NCc3cccs3)c2=O)cc1`, -3% (active); that for `COc1cccc(NC(=O)N(Cc2cn(C)c3ccccc23)C2CCCCC2)c1`, 0% (active).

As for `C=CCN1C(=O)C(C)(C)N(C(C)=O)c2ccccc21`, the survival is 121% (inactive).

With `CCS(=O)(=O)N1CCc2cc(C(=O)Nc3ccc(OC)cc3OC)ccc21`, the survival was 88% (inactive). Then `O=C(NCc1ccncc1)C1CCN(S(=O)(=O)c2ccccc2)CC1`, with 109% (inactive). Then `Cc1cccc(-c2nc3ccccc3o2)c1`, with 119% (inactive). Then `CCOC(=O)C(Cc1ccccc1)N1C(=O)c2ccccc2C1=O` (centres undefined), with 104% (inactive); and `O=C(CC1(O)C(=O)N(CCc2ccccc2)c2ccc(Br)cc21)c1ccccc1O` (centres undefined), with 6% (active); and `Cc1ccc(S(=O)(=O)Nc2cccc(-c3ccc(N4CCC(C)CC4)nn3)c2)s1`, with -3% (active).

In the case of `CCOC(=O)c1cc2sccc2n1CC(=O)NC(C)C`, the survival was 100% (inactive). The result for `COc1ccccc1NC(=O)CN(C)S(=O)(=O)c1cccc2cccnc12` reads 117% (inactive). The result for `CCN(CC)c1cc(C)c2cc(NC(=O)/C=C/c3ccc(C)cc3)ccc2n1` reads 68% (inactive); that for `CCOc1ccc(-c2cc(NC(=O)Nc3cccc(C(C)=O)c3)c(C(=O)OC)s2)cc1`, 81% (inactive); that for `Cc1ccc(C)c(Nc2cc(C(=O)NCCCN(C)C3CCCCC3)c3ccccc3n2)c1`, 99% (inactive). The result for `CC(C)c1ccc(NC(=O)c2ccc3oc(=O)c(S(=O)(=O)c4ccc(F)cc4)cc3c2)cc1` reads 70% (inactive); that for `CCN(CC)c1cc2c(cc1F)c(=O)c(S(=O)(=O)c1cccc(C)c1)cn2C`, 112% (inactive); that for `Cc1c(Cl)cccc1NC(=O)CCS(=O)(=O)c1ccc2c(c1)CC(=O)N2C`, 85% (inactive). For `O=C(CSc1ncc(CO)n1Cc1ccc(Cl)cc1)NCc1ccc(F)cc1`, the survival was 14% (active).

Consider `COc1ccc(OC)c2sc(N3CCN(C(=O)c4ccco4)CC3)nc12`, for which the survival was 76% (inactive). For the compound `O=C(CSCc1cc(=O)c2ccccc2[nH]1)Nc1cccc(C(F)(F)F)c1`, the survival was 124% (inactive). The result for `COC(=O)c1cc2oc(C)cc2n1Cc1cccc(Cl)c1` reads -2% (active). Then `CCc1ccc(NC(=O)Cn2c(=O)n(CCC(=O)NCCc3ccc(OC)c(OC)c3)c(=O)c3ccccc32)cc1`, with 102% (inactive); and `C=Cc1ccc(Cn2nc(-c3ccc(C)cc3)ccc2=O)cc1`, with 57% (inactive). Then `CNC(=O)C1CCN(S(=O)(=O)c2ccccc2)CC1`, with 109% (inactive); and `COc1ccc(-c2nc(SCC(=O)N3CCN(c4ccc(F)cc4)CC3)n[nH]2)cc1`, with 85% (inactive); and `CNC(=O)C1CCC(Cn2c(=O)c3sccc3n(CC(=O)NCc3ccc(F)cc3)c2=O)CC1` (centres undefined), with 45% (inactive). For `COc1ccc(-c2[nH]ncc2C(=O)NCc2cccc(F)c2)cc1`, the survival is 78% (inactive). The result for `COc1cccc(Nc2cc(-c3ccccc3)nc(C)n2)c1` reads 49% (inactive).

For `CCCS(=O)(=O)N1CCN(Cc2ccc(OC)c(OCC)c2)CC1`, the survival is 103% (inactive).

Regarding `O=C(c1cnc(N2CCCCC2)c2ccccc12)N1CCN(c2cccc(Cl)c2)CC1`, the survival was 68% (inactive).

Turning to `CCOc1cc(CNC(=O)C2COc3ccccc3C2)cc(OCC)c1OCC` (centres undefined), the survival is 73% (inactive). The result for `CCOC(=O)c1ccccc1NC(=O)CSc1nc(=O)[nH]c2c1CCC2` reads 77% (inactive). `N#Cc1nc(COc2ccccc2Cl)oc1NCCc1ccccc1`: the survival was 25% (inactive). Then `CCc1nc2c(cnn2-c2ccc(Cl)cc2)c(=O)n1-c1ccc(OC)c(Cl)c1`, with 78% (inactive); and `Cc1ccc(NC(=O)CN2C(=O)C(C)(C)c3ccccc32)cc1`, with 77% (inactive); and `COc1ccccc1Cc1nc2ccccc2nc1SCC(=O)Nc1ccc2c(c1)OCO2`, with 45% (inactive). The result for `Cc1cc(C)cc(Nc2nc3ccccc3nc2-n2nc(C)cc2C)c1` reads 8% (active). Then `Fc1ccc(-n2ncc3c(Nc4ccc(Oc5ccc(Cl)cc5)cc4)ncnc32)cc1`, with 85% (inactive); and `CCC(Oc1ccc(F)cc1)C(=O)Nc1nc2c(s1)CCCC2` (centres undefined), with 76% (inactive); and `COc1ccc(-n2c(-c3ccc(Cl)cc3)cc3c2CC(C)(C)CC3=O)c(OC)c1`, with 3% (active).

In the case of `Cc1ccc(C2=NN(CC(=O)NCCCN(CC(C)C)CC(C)C)C(=O)CC2)cc1`, the survival is 84% (inactive).

With `Cc1ccc(S(=O)Cc2nc(-c3ccc(C(=O)NCc4cccc(C)c4)cc3)oc2C)cc1` (centres undefined), the survival is 99% (inactive). Consider `COc1ccc(-c2c3c(=O)n(C)c(=O)n(C)c3c3n2-c2ccccc2NC3c2ccc(OC)cc2)cc1` (centres undefined), for which the survival was 8% (active). `Cc1ccc(NC(=O)N2CCC(n3c(C)nc4cccnc43)CC2)c(Cl)c1`: the survival is 71% (inactive). Consider `c1coc(-c2nc3ccccn3c2Nc2ccc3c(c2)OCCO3)c1`, for which the survival is 70% (inactive).

In the case of `Cc1nnc(N2C(=O)c3oc4ccccc4c(=O)c3C2c2ccc(C(C)(C)C)cc2)s1` (centres undefined), the survival was 129% (inactive). As to `O=C(NCc1ccccc1)c1ccc2c(c1)nc1n2CCOC1`, the survival is 82% (inactive).

Turning to `CNC(=O)C(=O)NCC(c1ccc2c(c1)OCO2)N1CCOCC1` (centres undefined), the survival is 113% (inactive). Turning to `CCCSCCCNC(=O)C1CCN(c2nc3ccccc3nc2C(F)(F)F)CC1`, the survival is -3% (active). Then `CC1=Nc2cc(C(=O)N3CCC(C)CC3)ccc2Sc2ccc(Cl)cc21`, with 81% (inactive); and `COc1ccc(Cl)cc1NC(=O)C1CCN(c2ncnc3c2nc2n3CCCCC2)CC1`, with 82% (inactive); and `Cc1ccc(-n2ncc3c(Nc4ccc(Oc5ccccc5)cc4)ncnc32)cc1`, with 74% (inactive).

As to `O=C(CCc1ccccc1)NC1CC(=O)N(c2cccc(F)c2)C1` (centres undefined), the survival is 81% (inactive). Turning to `Cn1cnnc1SCC(=O)Nc1ccc(C#N)cc1`, the survival is 71% (inactive). Take `Cc1ccc(S(=O)(=O)N(CC(=O)N2CCC(C(N)=O)CC2)c2ccccc2F)cc1`: the survival was 98% (inactive). Then `CC1CCN(C(=O)c2cccc(Cl)c2)CC1`, with 112% (inactive); and `COc1ccc(CCNc2nc(-c3ccc(Cl)cc3)cc(C(F)(F)F)n2)cc1OC`, with 18% (active); and `CC1CCCN(c2nc3nonc3nc2Nc2cccc(Cl)c2)C1` (centres undefined), with 0% (active). The result for `COCCNC(=O)CSc1nc(-c2ccc(C)cc2)nc2c1c(=O)n(C)c(=O)n2C` reads 77% (inactive); that for `CCCCc1c(C)nc2c(-c3ccc(Cl)cc3)c(C)[nH]n2c1=O`, -13% (active). The result for `NC(=O)CSc1nsc(SCC(N)=O)n1` reads 109% (inactive); that for `CCN(C(=O)Cn1ncc2c(=O)oc3ccc(C)cc3c21)c1cc(OC)ccc1OC`, 86% (inactive). As for `O=C(Nc1ccccc1)C(Cc1ccccc1)N1Cc2ccccc2C1=O` (centres undefined), the survival is 90% (inactive). As to `COc1ccc(C2C(C(=O)Nc3ccccc3)=C(C)Nc3c(C(=O)Nc4ccccc4)cnn32)cc1` (centres undefined), the survival is 134% (inactive).

Turning to `CCCN1C(=O)CN(C2CCCCCC2)C(=O)C1c1ccc(OCC)c(OC)c1` (centres undefined), the survival was 120% (inactive). For `CC(C)(C)NSc1nc2ccccc2s1`, the survival was 68% (inactive).

As to `COc1ccc(NC(=O)C2=C(C)Nc3ncnn3C2c2cccn2C)cc1` (centres undefined), the survival is 85% (inactive).
